Among all 96,000 compounds or so, about 100 (0.1%) were called active. What follows is part of a selection rich in actives, with near analogues and random picks from the rest. Entries with a potency or affinity are not part of this list. Unmarked numbers belong to inactive results.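 Rule for the calls: active = displacement above 50% at 20 µM plus a fluorescence interference ratio under 1.5; inactive = the rest.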

In PubChem BioAssay AID748 (Sanford-Burnham Center for Chemical Genomics, 2007) one finds displacement data, which are given here for 95 compounds.

For this assay, the target named is Bcl-2-like protein 10 (Homo sapiens) (UniProt Q9HD36). The assay can be described thus: displacers of TR3 peptide from Bcl-B, primary screen, selectivity assay for Bfl-1 inhibitor project, biochemical, fluorescence polarization, FITC-TR3 peptide (AID 748).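 Note: plate controls were wells without compound for no effect and wells lacking Bcl-B protein for full effect.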 The note with it: FP displacement of FITC-TR3 peptide from Bcl-B; at 20 µM; stronger effect = higher value. On the technique in general: Fluorescence polarisation rises when a labelled molecule tumbles more slowly, as on binding a larger partner.
For the compound `Cc1nnc2n(Cc3ccccc3)c(=O)c3c4c(sc3n12)COC(C)(C)C4`, the displacement is 4.4%.
The result for `CCCC(=O)Nc1cccc(-c2nc3cc(C)c(C)cc3o2)c1` reads -1.8%; that for `Cc1ccc(SC(CC(=O)c2ccc(C)cc2)C(=O)O)cc1` (stereo not given), -5%.
For `Cn1c(C(C#N)C(=O)c2sc3ccccc3c2Cl)nc2ccccc21` (stereo not given), the displacement is -2.9%.
Turning to `Cc1ccc(SCC(=O)Nc2ccc(-c3nnc(-c4ccco4)o3)cc2)cc1`, the displacement is -9.5%.
In the case of `C/C(N)=C(/C#N)C(=O)CSc1nnc(Nc2cccc(C)c2C)s1`, the displacement is -1.5%.
Consider `COC(=O)c1ccc(N2CCC(C)CC2)c(N)c1`, for which the displacement is -13.4%.
Regarding `COc1ccc(CC(=O)OCC(=O)Nc2ncc(Cl)cc2Cl)cc1OC`, the displacement was 3%.
For `Cc1cc(=O)oc2ccc(OCC(=O)N3CCC(C)CC3)cc12`, the displacement is -6.2%.
`Cn1c(SCC(=O)Nc2ccc3nc(SCC(=O)N4CCCC4)sc3c2)nnc1-c1ccccc1`: the displacement is 38.1%.
With `O=C(O)C1Nc2c(C(=O)N3CCOCC3)cccc2C2C=CCC12` (stereo not given), the displacement was 28.7%.
Then `COc1cccc(C=Nc2ccccc2C(=O)Nc2nccs2)c1OC`, with -10.6%; and `Nn1c(SCc2ccccc2)nnc1-c1ccco1`, with -4.8%.
On to `CCCOC(=O)Cc1n[nH]c(=O)[nH]c1=O`, for which the displacement was -2.4%.
Turning to `Cc1cc(=S)cc(C)n1CCCn1ccnc1`, the displacement is -6.1%.
As to `CCOc1ccc(N2C(=O)CC(N3CCN(C4CCc5ccccc5C4)CC3)C2=O)cc1` (stereo not given), the displacement was 5.4%.
Then `CCOC(=O)C1CCN(C(C(=O)Nc2ccc3c(c2)OCCO3)c2ccccc2)CC1` (stereo not given), with -3.4%.
Then `Cc1ccc(S(=O)(=O)NCCC(=O)NC2CCCC2)cc1`, with 2%; and `CCSc1nnc(NC(=O)c2ccccn2)s1`, with 2.1%.
Then `O=c1c2cc(N3CCOCC3)ccc2[nH]c(=S)n1CCCN1CCCCC1`, with 10.5%.
Turning to `O=C1c2sc3nc4ccccc4n3c2C(=O)N1c1ccccc1Cl`, the displacement is 0.8%.
For the compound `CCOC(=O)c1nc2sc3c(c2c(=O)[nH]1)CCCC3`, the displacement was -2.6%.
With `Clc1ccc(CN(Cc2ccccc2)C(c2cccs2)c2nnnn2C2CCCC2)cc1` (stereo not given), the displacement is -9.7%.
Take `c1csc(Cn2c(-c3cccs3)nc3ccccc32)c1`: the displacement is -27.7%.
Take `O=C(NCCN1CCCCCC1)c1ccc(CS(=O)(=O)c2ccc(Br)cc2)o1`: the displacement was 4.3%.
Turning to `O=C(CCN1Cc2ccccc2C1)c1ccc2c(c1)OCCO2`, the displacement is 0.8%.
The result for `COc1ccc2c3c(cccc13)N(C)N=C2C` reads 20.3%.
`c1ccc(Sc2cnc3ccccc3n2)cc1`: the displacement was -0.3%.
As for `COc1ccc(Cl)cc1C(=O)Nc1ccc(S(=O)(=O)N2CCCC2)cc1`, the displacement was -12.1%.
Turning to `Cc1ccccc1C(=O)/C=C1/c2ccccc2CC(C)(C)N1C`, the displacement was 4.3%.
Then `CC(=O)Nc1ccc(NC(=O)C(C)n2nc([N+](=O)[O-])c(Br)c2C)cc1` (stereo not given), with -5.9%.
The result for `Oc1ccc(-c2cn3c(n2)SCC3)cc1` reads -4.3%; that for `Cc1ccc(-c2cc(C(F)(F)F)n3nc(C(=O)Nc4c(C)n(C)n(-c5ccccc5)c4=O)cc3n2)cc1`, -12.8%.
As for `CC(C)(C)c1nnc2sc(SCCN3C(=O)c4ccccc4C3=O)nn2c1=O`, the displacement is 2.7%.
On to `O=C(Nc1cccc(C(F)(F)F)c1)c1ccc2nc(-c3ccco3)c(-c3ccco3)nc2c1`, for which the displacement is 19.6%.
The result for `Cc1cc(C(=O)NCCC2=CCCCC2)no1` reads -6.6%.
Take `CC(C)C1Nc2ccc(S(N)(=O)=O)cc2C2C=CCC21` (stereo not given): the displacement is 25.6%.
On to `Cc1ccc2c(Cl)cc(Cl)c(OCC(=O)NCc3ccco3)c2n1`, for which the displacement is 56.5% (active).
The result for `CCn1c(NN)nc2sc3c(c2c1=O)CCC3` reads -124%; that for `O=C(O)Cc1coc(-c2ccc(F)cc2)n1`, -15.2%.
Regarding `O=C1NCCCc2nc(Oc3ccccc3)sc21`, the displacement is 1.4%.
For the compound `Cc1cccc(OCC(=O)Nc2ccc(N3CCN(S(C)(=O)=O)CC3)cc2)c1C`, the displacement was -12.3%.
In the case of `O=C(c1cccnc1)N1CCc2ccccc21`, the displacement was -1.9%.
Take `COCCn1c(SCC(=O)Nc2nc(C)c(Cl)cc2Cl)nc2ccccc21`: the displacement is -7.3%.
Take `O=C1CCSc2cccc3cccc(c23)N1`: the displacement is -2.2%.
For the compound `COC(=O)CSc1nc2sc3c(c2c(=O)n1-c1ccccc1)CCN(C)C3`, the displacement was 4.6%.
With `Cc1ccc(S(=O)(=O)N2CCCC2)cc1C(=O)O`, the displacement was 27.9%.
`CCOC(=O)c1nn(-c2ccccc2)c(=O)c2c(N)scc12`: the displacement was -1.6%.
As to `COc1ccc(Cn2c(C)ccc2C)cc1`, the displacement was -31.6%.
Turning to `Cc1c(N2C(=O)c3ccc4c5c(ccc(c35)C2=O)CC4)c(=O)n(-c2ccccc2)n1C`, the displacement was 112% (active).
The result for `CCOC(=O)C1=C(O)/C(=C/N(C)C)N=C1C` reads -3.9%; that for `O=C(O)c1cc(-c2ccco2)nc2ccccc12`, 18.6%; that for `CCCc1nnc(NC(=O)CCC(=O)N2CCN(CCOc3ccc(C)cc3)CC2)s1`, 1.6%.
As for `O=C(O)Cn1nc2ccccc2n1`, the displacement is 3.4%.
In the case of `O=C1c2ccccc2C(=O)C12Cc1ccccc1N1CCN(c3ccccc3)CC12` (stereo not given), the displacement was -0.1%.
Regarding `COc1cc(C2N(c3ccccn3)C(=O)C3CCCN32)cc(OC)c1OC` (stereo not given), the displacement is 6.8%.
Turning to `COc1ccc(C2=Nn3c(nnc3-c3ccco3)SC2)cc1OC`, the displacement was 5.3%.
For `CCOC(=O)c1cnc(-n2nc(C)cc2C)nc1Nc1ccc(OC)cc1`, the displacement is 0.6%.
As to `O=C(c1ccc(=O)oc1)N1CCOCC1`, the displacement was -16.5%.
For the compound `CCOC(=O)c1ccccc1NC(=O)CC(C)CC(=O)O` (stereo not given), the displacement was -5.5%.
`CSc1ccc(S(=O)(=O)Nc2ccc3c4c(cccc24)CC3)cc1`: the displacement is 0.8%.
In the case of `O=C1CC(=O)C(n2cncn2)C(c2c(F)cccc2Cl)C1` (stereo not given), the displacement is 1.3%.
`CC(C)(C)n1ncc2c(=O)n(CC(=O)NC3CCCCC3)cnc21`: the displacement was -2.2%.
On to `c1coc(CNc2c3c(nc4ccccc24)CCC3)c1`, for which the displacement was 26.6%.
Take `O=c1[nH]c(=O)n(C2CCCO2)cc1Br` (stereo not given): the displacement was -6.3%.
Turning to `Nc1cc(N)nc(SCC(=O)c2ccccc2)n1`, the displacement was -7.4%.
Consider `CC(=O)N1CCN(S(=O)(=O)c2ccc(S(=O)(=O)NC3CC3)cc2)CC1`, for which the displacement was -5.1%.
In the case of `CC(SCCc1ccccn1)C(=O)O` (stereo not given), the displacement was -2%.
Take `CCOc1cc(N2CCOCC2)c(OCC)cc1NC(=O)c1cc(-c2ccco2)nc2ccccc12`: the displacement was 25.3%.
On to `CC1(C)OC(=O)C(=CNn2cnc3ccccc3c2=O)C(=O)O1`, for which the displacement was -2.6%.
Regarding `O=C(CN1C(=O)NC2(CCc3ccccc32)C1=O)c1ccc2c(c1)OCCO2` (stereo not given), the displacement was -13.7%.
With `Cc1cccc(C)c1NC(=O)CNc1ccccc1`, the displacement is 0.2%.
Regarding `CCn1c(SCC(=O)N2CCOCC2)nc2sc3c(c2c1=O)CCCC3`, the displacement is 4%.
With `CCOC(=O)c1[nH]c(C)c(/C(O)=C2\C(=O)C(=O)N(CCCN3CCOCC3)C2c2cccnc2)c1C` (stereo not given), the displacement was 5%.
As for `Clc1ccc(-c2nc3ccccc3n2OCc2ccccc2)cc1`, the displacement was -9%.
Turning to `CCOc1cc(N2CCOCC2)c(OCC)cc1NC(=O)CN1C(=O)NC2(CCc3ccccc32)C1=O` (stereo not given), the displacement is -7.8%.
For the compound `CC(C)OC(=O)C(NC(=O)c1ccccc1)=C1CCCCC1`, the displacement was -12.9%.
On to `CS(=O)(=O)N(Cc1ccc(C(=O)Nc2ccccc2Sc2ccccc2)cc1)c1ccccc1`, for which the displacement is -11.2%.
Consider `COC(=O)c1ccccc1NC(=O)c1noc2c1CC(C(C)(C)C)CC2` (stereo not given), for which the displacement is -0.1%.
`COc1cc(C(=O)NCCC(=O)NCCCN2CCCCC2C)cc(OC)c1OC` (stereo not given): the displacement is -7%.
As to `Cc1ccc(O)c(C(=O)c2cnn(-c3ccccc3)c2)c1`, the displacement is -8.5%.
For `COc1ccc2nc(SCC(=O)/C(C#N)=C(\C)N)[nH]c2c1`, the displacement was -14.3%.
Regarding `O=C1CCCN1c1ccc(Br)cc1`, the displacement was -0.3%.
The result for `COc1ccc(CCNc2nc3c(c(=O)n(C)c(=O)n3C)n2C)cc1OC` reads 8.6%; that for `COCCn1c(=S)[nH]c2cc(OC)c(OC)cc2c1=O`, 3%.
For the compound `Cc1c(C(=O)OCC2CCCO2)[nH]c2c1C(=O)CC(c1ccc(N(C)C)cc1)C2` (stereo not given), the displacement was -1.6%.
Then `O=C(NCc1ccco1)c1cccs1`, with -12.3%.
Regarding `O=C(OC1CCCCC1)c1ccc(NC(=O)C2CCCCC2)cc1`, the displacement was 6.4%.
On to `O=C(O)c1cnn2c(C(F)(F)F)cc(-c3ccco3)nc12`, for which the displacement is 35.7%.
In the case of `COc1ccc(N=C2SC(CC(=O)Nc3ccccc3)C(=O)N2CC2CCCO2)cc1` (stereo not given), the displacement was -7.7%.
With `Nc1nonc1OCCc1ccccc1`, the displacement is 2.7%.
Turning to `C=CCn1c(C)cc(C(=O)CSc2nnc(NC(C)C)s2)c1C`, the displacement is -5.7%.
In the case of `O=c1[nH][nH]c2nc(C(F)(F)F)cc(C(F)(F)F)c12`, the displacement was -9.8%.
Take `COC(=O)CSc1nnc(CNS(=O)(=O)c2ccc(Cl)cc2)n1C`: the displacement is 8.2%.
Take `Cc1ccc2c(c1)c1c3n2CCN(C(=O)CN2CCN(C)CC2)C3CCC1` (stereo not given): the displacement is 15.1%.
